For 37 molecules, inhibition results are on record in PubChem BioAssay AID504710 (Sanford-Burnham Center for Chemical Genomics, 2011).

The source made the active and inactive calls.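 Rule for the calls: active = inhibition reaching about 16% in any single replicate (limit read from the data); inactive = the rest.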

For orientation: inhibition means the change of the read-out against control, counted positive when it falls.

The target in this experiment is Hexokinase HKDC1 (Homo sapiens) (UniProt Q2TB90). Description: compounds lowering human HKDC1 activity – biochemical, single concentration, confirmation (AID 504710). The following applies: recombinant HKDC1, G6PDH/diaphorase/resazurin fluorescence; at 20 µM; stronger effect = higher value. (In general: Alamar Blue is a resazurin reagent that responds to reducing activity.)
Hexokinase HKDC1 (Homo sapiens), sequence (Q2TB90 whole entry, looked up): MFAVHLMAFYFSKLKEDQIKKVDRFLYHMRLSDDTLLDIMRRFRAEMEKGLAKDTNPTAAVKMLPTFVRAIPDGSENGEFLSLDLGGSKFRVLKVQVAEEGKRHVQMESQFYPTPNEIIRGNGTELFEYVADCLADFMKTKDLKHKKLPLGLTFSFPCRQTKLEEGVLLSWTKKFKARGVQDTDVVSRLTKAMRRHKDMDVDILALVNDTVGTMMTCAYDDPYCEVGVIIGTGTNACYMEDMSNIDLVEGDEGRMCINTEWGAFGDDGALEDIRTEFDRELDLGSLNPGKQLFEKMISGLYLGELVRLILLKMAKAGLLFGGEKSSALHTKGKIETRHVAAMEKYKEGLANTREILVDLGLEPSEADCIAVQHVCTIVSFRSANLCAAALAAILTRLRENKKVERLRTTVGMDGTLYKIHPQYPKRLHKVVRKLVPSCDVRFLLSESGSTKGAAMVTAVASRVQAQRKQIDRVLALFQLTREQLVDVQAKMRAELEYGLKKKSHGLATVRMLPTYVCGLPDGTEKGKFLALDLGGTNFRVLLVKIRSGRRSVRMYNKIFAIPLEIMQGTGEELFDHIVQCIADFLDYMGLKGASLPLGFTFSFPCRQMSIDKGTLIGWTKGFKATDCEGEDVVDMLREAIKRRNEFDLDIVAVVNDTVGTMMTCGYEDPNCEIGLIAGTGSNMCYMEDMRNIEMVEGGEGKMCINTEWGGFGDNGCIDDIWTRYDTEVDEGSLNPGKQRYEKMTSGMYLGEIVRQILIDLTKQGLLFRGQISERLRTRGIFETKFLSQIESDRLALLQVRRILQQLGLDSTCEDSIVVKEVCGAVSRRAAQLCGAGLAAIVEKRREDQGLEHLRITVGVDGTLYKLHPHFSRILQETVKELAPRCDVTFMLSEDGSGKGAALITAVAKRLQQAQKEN
Take `COc1cc(NC(=O)c2cnc(N)s2)cc(C(=O)Nc2cccc(C(F)(F)F)c2)c1`: the inhibition was 41.2% (active). For `O=C1C(Nc2ccccc2)=C/C(=N/S(=O)(=O)c2cccs2)c2ccccc21`, the inhibition is 65% (active). For `Cc1ccccc1N=C1NN=C(c2ccccc2F)CS1` the value was -40.3% (inactive). In the case of `NS(=O)(=O)c1ccc(N=Nc2c(=O)[nH]n3c(=O)c4c([nH]c23)CCCC4)cc1`, the inhibition was 72.5% (active).

For `O=C(CNC(=O)c1ccc2c(c1)OCCO2)N/N=C/c1ccc(O)cc1O`, the inhibition is 18.4% (active).

Consider `CC(=NNC(=S)SCc1ccccc1)c1ccccn1`, for which the inhibition is -28.3% (inactive).

Take `O=C(O)c1cc(O)c2c(c1)[C@@H]([C@H]1c3cc(C(=O)O)cc(O)c3C(=O)c3c(O[C@@H]4O[C@H](CO)[C@@H](O)[C@H](O)[C@H]4O)cccc31)c1cccc(O[C@@H]3O[C@H](CO)[C@@H](O)[C@H](O)[C@H]3O)c1C2=O`: the inhibition was 34.1% (active).

Turning to `O=C(/C=C/c1ccc(Br)cc1)NC(=S)Nc1ccc(S(=O)(=O)Nc2nccs2)cc1`, the inhibition is 39.5% (active). For `Cc1ccc2oc(=O)c3cnn(CC(=O)N4CCc5ccccc5C4)c3c2c1` the value was -50.8% (inactive). For `O=C(O)c1ccc(N=Cc2c(O)ccc3ccccc23)cc1` the value was 43% (active); for `Cc1ccccc1NC1=C/C(=N\S(=O)(=O)c2ccc(C(=O)O)cc2)c2ccccc2C1=O`, 71.3% (active). `O=[N+]([O-])c1ccc(NN=Cc2ccc(O)cc2O)nc1`: the inhibition was 50.8% (active). In the case of `COc1cc2c(cc1OC)-c1cc(NCc3ccccn3)nc(=O)n1CC2`, the inhibition was 54% (active). For `Cc1ccc(-n2c3nc(=O)[nH]c(=O)c-3cc3cc([N+](=O)[O-])ccc32)cc1C` the value was 65.3% (active). The result for `Cc1onc(-c2ccccc2)c1C(=O)NNC(=S)NC(=O)c1ccc(Br)cc1` reads -56.7% (inactive); that for `O=c1c2ccccc2nc(/C=C/c2cccnc2)n1Cc1ccccc1`, 60.7% (active). `CC(=O)Nc1ccc(NC2=C/C(=N/S(=O)(=O)c3cccs3)c3ccccc3C2=O)cc1`: the inhibition is 51.9% (active). As to `O=C(NC1=C(NC2CCS(=O)(=O)C2)C(=O)c2ccccc2C1=O)c1ccccc1` (configuration not stated), the inhibition was 68.9% (active).

Turning to `CC(=O)NC1C(=O)N(CCN2CCOCC2)c2ccc(Br)cc21` (configuration not stated), the inhibition was 61% (active). For `COc1ccc(OC)c2[nH]c(=O)c(CCNC(=O)c3cc4ccccc4o3)cc12` the value was 59.6% (active); for `CC(=O)C1=C(c2ccccc2)N(C(C)=O)n2c(C)nnc2S1`, -125% (inactive). For `O=C1C(Cl)=C(NC(=O)c2ccccc2)C(=O)C(Cl)=C1NC(=O)c1ccccc1` the value was 41.4% (active); for `CCC(c1ccccc1)C(CC)c1cc(O)c(O)c(O)c1` (configuration not stated), 35.8% (active). For `CCOc1ccc(-n2c(C)cc(C(=O)CCl)c2C)cc1`, the inhibition was 28.5% (active). For `O=C(O)c1cc(O)c2c(c1)[C@H]([C@H]1c3cc(C(=O)O)cc(O)c3C(=O)c3c(O[C@@H]4O[C@H](CO)[C@@H](O)[C@H](O)[C@H]4O)cccc31)c1cccc(OC3O[C@H](CO)[C@@H](O)[C@H](O)[C@H]3O)c1C2=O` (some centres not stated) the value was 52.1% (active); for `Cc1ccc(C(=O)c2c(C)oc3c2C(=O)C(=O)c2ccccc2-3)cc1`, 46.2% (active); for `CC(=O)Oc1cccc2c1C(=O)C1CC=CC(OC(C)=O)C1C2=O` (configuration not stated), -65.8% (inactive). `Cc1[nH]c2ccccc2c1C1=CC(=O)C=CC1=O`: the inhibition is 52.9% (active). For `N#Cc1c(SCC(=O)Nc2nc3ccc(Br)cc3s2)sc2c(O)cc(=O)[nH]c12` the value was 44.9% (active); for `Cc1cc(C(F)F)n2ncc(C(=O)NCCc3ccc(Cl)cc3)c2n1`, 36.2% (active).

As for `O=S(=O)(NC1c2cccc3cccc(c23)C1N1CCN(CCO)CC1)c1ccccc1` (configuration not stated), the inhibition is -118% (inactive).

For `Cn1c(SSc2ccc(-c3cccnc3)n2C)ccc1-c1cccnc1`, the inhibition was -248% (inactive). The result for `NC1=CC(=O)C(=O)c2ccccc21` reads 48.7% (active); that for `COC1=CC(=O)c2c(ccc3ncnc(N)c23)C1=O`, 87.6% (active); that for `COC1=C(Br)C(=O)c2ncccc2C1=O`, 64.7% (active). For `CCOc1ccccc1Nc1nnc(SCc2nnc(-c3cc(OC)c(OC)c(OC)c3)o2)s1` the value was 44.7% (active).

For `O=C(CSc1cccc2cccnc12)N/N=C/c1cccnc1`, the inhibition was -46.6% (inactive).
